KCC2 mod: KCC2 cotransporter modulators, thallium flux, primary screen, cell-based, HEK293 KCC2, FluoZin-2 fluorescence, MLSMR. 2.2% of 190,000 active. AID 1456, 2008. B-score of Tl+ flux slope (higher = more flux/activation; lower = inhibition) at 10 µM. KCC2 cells, thallium flux FluoZin-2 fluorescence;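 active = thallium flux slope and its plate-corrected score both differing from the plate sample mean at a set confidence after two filtering rounds, in either direction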;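 note: slope of fluorescence scaled to starting intensity during 10 to 20 s after thallium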
Target sequence (Q9H2X9 whole entry, looked up): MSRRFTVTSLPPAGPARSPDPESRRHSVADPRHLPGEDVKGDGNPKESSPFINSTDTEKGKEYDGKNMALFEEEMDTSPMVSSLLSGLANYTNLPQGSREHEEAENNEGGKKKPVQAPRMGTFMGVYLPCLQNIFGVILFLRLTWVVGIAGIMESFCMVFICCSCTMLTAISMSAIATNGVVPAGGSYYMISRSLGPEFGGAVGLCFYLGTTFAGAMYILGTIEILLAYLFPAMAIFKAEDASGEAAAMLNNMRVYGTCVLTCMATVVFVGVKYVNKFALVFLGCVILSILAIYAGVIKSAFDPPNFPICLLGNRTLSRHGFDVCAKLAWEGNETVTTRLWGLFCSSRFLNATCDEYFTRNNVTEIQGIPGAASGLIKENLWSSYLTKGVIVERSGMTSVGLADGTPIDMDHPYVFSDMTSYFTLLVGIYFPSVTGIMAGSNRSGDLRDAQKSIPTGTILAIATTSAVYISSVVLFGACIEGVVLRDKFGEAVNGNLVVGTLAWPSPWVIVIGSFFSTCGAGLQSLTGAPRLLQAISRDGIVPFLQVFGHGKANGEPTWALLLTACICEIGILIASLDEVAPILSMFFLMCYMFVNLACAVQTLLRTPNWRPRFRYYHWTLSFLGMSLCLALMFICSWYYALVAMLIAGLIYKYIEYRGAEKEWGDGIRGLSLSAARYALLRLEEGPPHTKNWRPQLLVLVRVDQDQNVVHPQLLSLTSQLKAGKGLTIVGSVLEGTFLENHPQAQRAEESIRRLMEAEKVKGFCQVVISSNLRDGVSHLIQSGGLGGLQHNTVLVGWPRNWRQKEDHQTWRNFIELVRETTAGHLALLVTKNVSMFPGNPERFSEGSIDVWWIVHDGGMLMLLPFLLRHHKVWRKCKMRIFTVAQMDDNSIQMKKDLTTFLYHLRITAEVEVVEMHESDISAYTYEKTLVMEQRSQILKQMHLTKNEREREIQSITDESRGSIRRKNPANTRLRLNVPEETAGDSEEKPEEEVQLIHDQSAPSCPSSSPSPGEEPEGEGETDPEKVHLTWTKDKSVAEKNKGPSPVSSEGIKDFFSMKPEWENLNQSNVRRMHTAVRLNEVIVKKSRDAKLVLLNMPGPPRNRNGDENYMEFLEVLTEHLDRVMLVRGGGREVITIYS
WT yeast gro inh: growth inhibition of WT strain, primary screen, mitochondrial fusion inhibitor project, WT and mutant strains, chemical genetic; inhibition, % at 10 µM; 2.1% of 190,000 active; mitochondrial fusion phenotypic screen; in the data active = inhibition above about 58%; tested in S. cerevisiae
L major viab: Leishmania major promastigote growth inhibition, primary screen; Leishmania major promastigotes, resazurin fluorescence viability; inhibition, % at 10 µM; 9% of 200,000 active; AID 1063, 2008; in the data active = inhibition above about 50%;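 note: promastigotes grown with compound for 44 hours at 28 °C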
ROMK primary: ROMK potassium channel modulators, primary screen, cell-based, thallium flux, MLSMR library; Tet-inducible ROMK, thallium flux fluorescence; actives lie on both sides; B-score at 10 µM; 2% of 130,000 active; AID 1918, 2009;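 active = signal ratio slope over the read window, or its plate-corrected B-score, at least 3 SD from the plate mean, either direction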;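 note: B-score of the F/F0 ratio slope over 7 to 12 s after thallium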
m-calpain inh: inhibitors of pig calpain II, primary screen, biochemical, fluorogenic peptide substrate, 1536-well. purified calpain II, 30 min. inhibition, % at 16 µM. 0.37% of 220,000 active;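 active = inhibition above about 50%, limit read from the data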
An asterisk follows results filed as active; i = inactive; · = not tested or not shown. The list is not random: actives were taken first. Their share in the collection is about 12%.

SMILES | KCC2 mod | WT yeast gro inh | L major viab | ROMK primary | m-calpain inh
COc1ccc(OC)c(NC(=O)CNC(=O)c2ccc([N+](=O)[O-])cc2)c1 | -0.16 | 2 | -3 | 0.86 | 3
NC(=O)C1CCN(C(=O)c2ccc3c(=O)n(Cc4ccco4)c(SCC(=O)c4ccccc4)nc3c2)CC1 | 0.33 | -4 | -3 | 0.018 | -46
CCOC(=O)C1(Cc2ccccc2C(F)(F)F)CCN(C(C)COC)CC1 (stereo not drawn) | · | 10 | 10 | -0.35 | -20
COc1ccc2c(c1)CCc1c-2n[nH]c1C(=O)O | -0.42 | 72* | 13 | -0.52 | -18
O=[N+]([O-])c1ccccc1/C=C/C=N/Nc1ccc(S(=O)(=O)Nc2ccc(Cl)cc2)cc1[N+](=O)[O-] | 1.1 | 3 | 67* | 0.11 | -63
O=Cc1cc2ccccc2nc1SCc1ccc(Cl)cc1 | 0.51 | 19 | 97* | · | -69
CN(C)Cc1nnnn1-c1cccc(-n2nnnc2CN(C)C)c1 | 0.21 | · | · | · | 3
Nc1nc(-c2cccc(NS(=O)(=O)c3ccccc3)c2)cs1 | 0.82 | 4 | 59* | · | 30
CNC(=S)NNC(=O)Cc1ccc(OC)cc1 | -0.97 | · | · | · | -20
COC(=O)CN(c1nc(C)cc(OC)n1)S(=O)(=O)c1ccc(C)cc1 | -0.13 | -4 | 1 | · | 15
COc1cccc(NC(=O)CN2C(=O)NC(C)(CC(C)C)C2=O)c1 (stereo not drawn) | · | -14 | -3 | 0.23 | -20
CCOC(=O)c1ccc(-c2ccc(C3Nc4ccccc4C(=O)N3O)o2)cc1 (stereo not drawn) | 7.1* | -2 | 98* | -3.8* | 12
Cc1nc(N2CCCCC2)c2c(C)c(C(=O)Nc3cccc(C(F)(F)F)c3)sc2n1 | -0.63 | 70* | 62* | · | -106
Cc1ccc(-n2c(C)cc(C(=O)CN3CCOCC3)c2C)cc1 | 0.45 | -8 | 6 | -0.65 | -18
COc1ccc2nc(N3C(=O)/C(=C/c4ccc(Cl)cc4)NC3=S)sc2c1 | 53* | -7 | 60* | · | -25
CN(C)c1nc(-c2ccccc2)ncc1S(=O)(=O)c1ccccc1 | 0.3 | 14 | 8 | -0.39 | 13
CNc1nc(SCc2ccc(C)cc2)nc2c1CCCC2 | · | 67* | 100* | · | 32
CCC(C)NCCOCCOc1ccc(Cl)cc1Br (stereo not drawn) | 3 | 36 | 96* | -0.87 | 16
COc1cccc(C(=O)N(Cc2nc(-c3ccc(C)cc3)no2)C(C)C)c1 | -0.53 | 10 | 5 | -1.7 | 0
O=C(Nc1ccc(N2CCN(C(=O)c3ccccc3)CC2)cc1)c1ccc([N+](=O)[O-])o1 | 0.98 | 29 | 101* | 0.18 | -9
O=C(Nc1ccc2nc(-c3cccnc3)[nH]c2c1)C12CC3CC(CC(C3)C1)C2 | -0.64 | -13 | 77* | -0.53 | -117
Clc1ccc(-c2csc(=Nc3cccnc3)n2CCCn2ccnc2)cc1Cl | -1.3 | 38 | 99* | -1.4 | 32
CCN1CCN(Cc2c(O)ccc3c2O/C(=C\C=C\c2ccccc2OC)C3=O)CC1 | i | -3 | 69* | · | -11
c1ccc(N2OCC3Cn4c(nc5ccccc54)C32)cc1 (stereo not drawn) | -1.5 | · | · | · | 10
COc1ccc(CC2(CO)CCN(Cc3ccc(NC(C)=O)cc3)CC2)cc1 | -0.059 | 7 | 14 | -0.79 | -24
SMILES | KCC2 mod | WT yeast gro inh | L major viab | ROMK primary | m-calpain inh
CS(=O)(=O)N1CCC(C(=O)Nc2ccccc2)CC1 | · | -12 | -6 | -0.11 | -1
Cc1noc(/C=C/N(C)C)c1S(=O)(=O)N1CCCC(C(=O)NC(C)c2ccccc2)C1 (stereo not drawn) | · | 0 | 0 | -0.029 | 1
Cc1ccc(NC(=O)c2ccc(OC(=O)c3cc4ccccc4o3)cc2)cc1 | · | -7 | -6 | -0.016 | 7
Cc1nn(C)c(C)c1/C=C/C(=O)c1cccs1 | -1 | 20 | 72* | · | -8
CC(C)CC(=O)NC(=S)Nc1ccccc1N1CCCC1 | 1.3 | · | · | · | 27
Cc1ccc(C(=O)NNC(=S)NC(=O)COc2ccccc2)cc1 | 95* | 84* | -2 | 6.6* | 15
OC1CCCN(Cc2c3ccccc3cc3ccccc23)C1 (stereo not drawn) | -0.74 | 11 | 78* | 0.41 | i
Cc1cc(C)c2oc(C(=O)N(Cc3cccs3)C3CCS(=O)(=O)C3)cc(=O)c2c1 (stereo not drawn) | -0.0024 | · | · | -0.084 | -10
Cc1ccc(S(=O)(=O)NCCCOC(=O)Nc2ccncc2)cc1 | -0.072 | -1 | 25 | 0.0092 | 6
Cc1cc(N2C(=O)C=CC2=O)c([N+](=O)[O-])cc1C | -0.53 | 62* | 23 | -0.86 | -13
CC1CCc2sc(C(=O)OCC(=O)NC(C)C)cc2C1 (stereo not drawn) | -0.83 | 7 | 3 | 0.29 | 24
O=c1c2ccccc2nc(/C=C/c2c[nH]c3ccccc23)n1-c1ccc([N+](=O)[O-])cc1 | -0.064 | 7 | 0 | -0.66 | -10
CCN(CC)C(=O)COC(=O)c1ccc(C)c(NC(=O)c2ccco2)c1 | 0.0078 | -4 | 4 | 0.44 | 3
O=C(NC(=S)Nc1ccc(N2CCCCC2)cc1)c1cccs1 | · | 3 | -7 | · | 1
CC(C)C(NC(=O)c1ccc(F)cc1)C(=O)OCC(=O)N1CC(=O)Nc2ccccc21 (stereo not drawn) | 1.3 | 2 | 68* | -0.04 | 19
N#Cc1ccc(-c2cccnc2)nc1SCc1ccc(Cl)c(Cl)c1 | 1.5 | 75* | 8 | · | 4
Cc1cnc(C(=O)OCC(=O)c2csc(N3CCCCC3)n2)cn1 | -2.2 | -66 | -7 | · | -25
COc1cccc(C2(O)CCN(CC(=O)NCC3CC3)CC2)c1 | 1.4 | -2 | -6 | 0.039 | -24
C=CCn1c(=N)c(C(=O)OCC)cc2c(=O)n3cc(C)ccc3nc21 | · | 13 | · | · | ·
CCN(CC(=O)NC(c1ccccc1)c1ccccc1)Cc1nc2ccccc2c(=O)[nH]1 | -0.35 | -4 | 54* | · | -54
COc1ccc(Nc2nc(C(=O)N3CCc4cc(OC)c(OC)cc4C3)cs2)cc1 | · | · | · | · | -3
COc1ccccc1NC(=S)N(Cc1ccco1)Cc1cc2cc(C)c(C)cc2[nH]c1=O | -0.89 | 9 | 37 | 2.4 | -20
Cc1cccn2c(=O)c(/C=N/O)c(N3CCOCC3)nc12 | -0.27 | -14 | -6 | · | -17
CC1(c2ccccc2)CC(C)(C)N(C(=O)CSc2nnc(N)s2)c2ccccc21 (stereo not drawn) | -0.6 | 15 | 15 | · | 7
Cc1nn(CC(=O)NCc2cccnc2)c(=O)c2ccccc12 | · | 11 | 51* | 0.98 | -7
COc1cc(NC(=O)CN2CCN(Cc3ccc4c(c3)OCO4)CC2)cc(OC)c1 | -2 | -4 | 86* | -0.94 | -4
OCCN(Cc1ccccc1)CC(O)COc1ccc(-c2ccccc2)cc1 (stereo not drawn) | 0.068 | 66* | 39 | 0.38 | 18
CN1CCN(CC(=O)Nc2ccc(Oc3ccccc3)cc2)CC1 | -0.39 | 14 | 38 | · | -6
O=C(CCC(=O)c1ccc(F)cc1)Nc1cccc(C(F)(F)F)c1 | -2.6 | 9 | -8 | 0.24 | 4

Source: PubChem
